In the supplement of paper PMC10849652:
About 7,900 targets were measured; listed, in parts, are those with a hit and a random draw of the rest. About 0.6% of all pairs of compound and target were hits. A number with no mark means an inactive call.

Tests used:
Test in all cases: log2 fold change, soluble protein after heating vs DMSO (PISA); higher = thermal stabilisation; K562 cells, 10 uM, 30 min; active = over 0.2 and 3.5 SD of the protein, either way, in both replicates (recomputed)
[1] = compound: CC1=C(C=C(C=C1)NC(=O)C2=CC(=CC=C2)C(C)(C)C#N)NC3=CC4=C(C=C3)N=CN(C4=O)C
Method in brief: (§1)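 Values are thermal stability changes relative to control samples and are taken from duplicates. They are stated as log2 fold changes. Before quantification by TMTpro 16plex LC-MS/MS with equalised channel sums, K562 cells at 2×10^6 cells/mL were treated with 10 μM compound for 30 min, heated in aliquots for 3 min across 48°C-58°C, pooled, extracted in PBS with 0.5% NP-40 at 4°C, and centrifuged at 21,000xg for 90 min to give the soluble supernatant.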

[2] = compound: CC1=C(C=C(C=C1)NC(=O)C2=CC(=CC=C2)N(C)C)NC(=O)C3=CC=C(C=C3)O
Method in brief: as §1

[3] = compound: CC1=CC=C(C=C1)SC2=C3C=C(SC3=CN=C2)C(=O)N
Method in brief: as §1

[4] = compound: CC1=NC(=CC=C1)C2=C(N=C(N2)C(C)(C)C)C3=CC4=NC=CN=C4C=C3
Method in brief: as §1

Nexturastat A = compound: CCCCN(Cc1ccc(C(=O)NO)cc1)C(=O)Nc1ccccc1 [Nexturastat A]
Method in brief: as §1

vemurafenib = compound: CCCS(=O)(=O)Nc1ccc(F)c(C(=O)c2c[nH]c3ncc(-c4ccc(Cl)cc4)cc23)c1F [vemurafenib]
Method in brief: as §1

[5] = compound: CCCS(=O)(=O)Nc1ccc(F)c(C(=O)c2c[nH]c3ncc(Cl)cc23)c1F
Method in brief: as §1

[6] = compound: CCCc1cc(C)[nH]c(=O)c1CNC(=O)c1cc(-c2ccnc(N3CCN(C)CC3)c2)cc2c1cnn2C(C)C
Method in brief: as §1

givinostat = compound: CCN(CC)Cc1ccc2cc(COC(=O)Nc3ccc(C(=O)NO)cc3)ccc2c1 [givinostat]
Method in brief: as §1

barasertib = compound: CCN(CCCOc1ccc2c(Nc3cc(CC(=O)Nc4cccc(F)c4)[nH]n3)ncnc2c1)CCOP(=O)(O)O [barasertib]
Method in brief: as §1

[7] = compound: CC[C@@H]1C(=O)N(C)c2cnc(Nc3ccc(C(=O)NC4CCN(C)CC4)cc3OC)nc2N1C1CCCC1
Method in brief: as §1

volasertib = compound: CC[C@@H]1C(=O)N(C)c2cnc(Nc3ccc(C(=O)N[C@H]4CC[C@H](N5CCN(CC6CC6)CC5)CC4)cc3OC)nc2N1C(C)C [volasertib]
Method in brief: as §1

[8] = compound: CC[C@H](C)N1C=C(C2=C(C=C(C=C21)C3=CN=C(C=C3)N4CCNCC4)C(=O)NCC5=C(C=C(NC5=O)C)C)C
Method in brief: as §1

epoxomicin = compound: CC[C@H](C)[C@@H](C(=O)N[C@@H]([C@@H](C)O)C(=O)N[C@@H](CC(C)C)C(=O)[C@]1(CO1)C)NC(=O)[C@H]([C@@H](C)CC)N(C)C(=O)C [epoxomicin]
Method in brief: as §1

[9] = compound: CCn1c(C(=O)N(C2CC2)C2CC2)cc2c3c(ncn3C)c(Nc3cc(C)n(C)n3)nc21
Method in brief: as §1

[10] = compound: CCn1cc(-c2ccnc3[nH]c(-c4cccc(CN(C)C)c4)cc23)c(-c2ccc(NC(=O)N(C)C)cc2)n1
Method in brief: as §1

[11] = compound: CN(C)CC(=O)Nc1ccc2[nH]c(=O)c3ccccc3c2c1
Method in brief: as §1

rosiglitazone = compound: CN(CCOC1=CC=C(C=C1)C[C@H]2C(=O)NC(=O)S2)C3=CC=CC=N3 (racemic) [rosiglitazone]
Method in brief: as §1

[12] = compound: CN1C2=C(C3=C1C(=O)N(N=C3)CC4=CC(=CC=C4)N)SC(=C2)S(=O)C
Method in brief: as §1

[13] = compound: CN1CCC(CNc2ccc3ncc(-c4cccc(OC(F)(F)F)c4)n3n2)CC1
Method in brief: as §1

Sequence of UniProt Q96DX4 (Q96DX4 whole entry, looked up): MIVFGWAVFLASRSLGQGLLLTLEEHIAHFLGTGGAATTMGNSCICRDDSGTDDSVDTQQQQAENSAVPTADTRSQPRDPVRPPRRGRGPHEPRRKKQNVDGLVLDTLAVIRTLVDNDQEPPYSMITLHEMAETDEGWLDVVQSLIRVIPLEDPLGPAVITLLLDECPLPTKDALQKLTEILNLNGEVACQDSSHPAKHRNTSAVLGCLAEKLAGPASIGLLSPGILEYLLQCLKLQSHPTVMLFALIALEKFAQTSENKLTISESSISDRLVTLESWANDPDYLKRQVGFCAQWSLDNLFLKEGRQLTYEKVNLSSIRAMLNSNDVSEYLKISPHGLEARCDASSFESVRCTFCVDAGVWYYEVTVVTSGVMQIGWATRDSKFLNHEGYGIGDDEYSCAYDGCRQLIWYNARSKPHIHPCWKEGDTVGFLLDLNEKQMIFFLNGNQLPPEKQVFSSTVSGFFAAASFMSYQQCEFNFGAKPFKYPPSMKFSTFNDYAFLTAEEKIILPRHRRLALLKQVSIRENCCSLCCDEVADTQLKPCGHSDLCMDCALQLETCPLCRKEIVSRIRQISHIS
Sequence of UniProt Q9NRX5 (Q9NRX5 whole entry, looked up): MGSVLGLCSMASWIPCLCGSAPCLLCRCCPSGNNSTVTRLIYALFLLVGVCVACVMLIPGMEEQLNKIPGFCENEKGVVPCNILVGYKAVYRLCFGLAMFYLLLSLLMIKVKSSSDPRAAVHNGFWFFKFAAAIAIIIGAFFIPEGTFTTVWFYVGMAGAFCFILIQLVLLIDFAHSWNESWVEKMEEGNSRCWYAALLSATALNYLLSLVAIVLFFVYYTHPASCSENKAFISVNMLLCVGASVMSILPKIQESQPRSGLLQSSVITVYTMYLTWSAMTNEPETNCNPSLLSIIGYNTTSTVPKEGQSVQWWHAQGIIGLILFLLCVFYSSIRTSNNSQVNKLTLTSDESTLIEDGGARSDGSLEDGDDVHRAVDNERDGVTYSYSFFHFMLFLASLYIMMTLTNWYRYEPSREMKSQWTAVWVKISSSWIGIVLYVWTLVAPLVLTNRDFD
Sequence of UniProt P04049 (P04049 whole entry, looked up): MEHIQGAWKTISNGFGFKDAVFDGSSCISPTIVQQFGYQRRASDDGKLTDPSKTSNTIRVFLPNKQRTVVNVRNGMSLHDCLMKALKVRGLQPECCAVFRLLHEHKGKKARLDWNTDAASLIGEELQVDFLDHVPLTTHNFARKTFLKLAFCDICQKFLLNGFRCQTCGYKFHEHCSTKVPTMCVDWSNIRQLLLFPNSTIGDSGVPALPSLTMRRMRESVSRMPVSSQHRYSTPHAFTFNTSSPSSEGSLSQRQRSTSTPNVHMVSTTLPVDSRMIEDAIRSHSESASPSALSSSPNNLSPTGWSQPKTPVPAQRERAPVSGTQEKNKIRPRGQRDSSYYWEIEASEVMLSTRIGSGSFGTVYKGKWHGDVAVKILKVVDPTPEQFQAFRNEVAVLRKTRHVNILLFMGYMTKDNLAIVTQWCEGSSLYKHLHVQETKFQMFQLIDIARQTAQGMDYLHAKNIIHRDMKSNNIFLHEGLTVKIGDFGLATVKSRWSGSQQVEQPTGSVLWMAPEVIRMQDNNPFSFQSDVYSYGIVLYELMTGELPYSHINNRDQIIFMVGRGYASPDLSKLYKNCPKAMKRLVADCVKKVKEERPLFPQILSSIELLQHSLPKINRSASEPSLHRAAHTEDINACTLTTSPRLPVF
Sequence of UniProt Q5PRF9 (Q5PRF9 whole entry, looked up): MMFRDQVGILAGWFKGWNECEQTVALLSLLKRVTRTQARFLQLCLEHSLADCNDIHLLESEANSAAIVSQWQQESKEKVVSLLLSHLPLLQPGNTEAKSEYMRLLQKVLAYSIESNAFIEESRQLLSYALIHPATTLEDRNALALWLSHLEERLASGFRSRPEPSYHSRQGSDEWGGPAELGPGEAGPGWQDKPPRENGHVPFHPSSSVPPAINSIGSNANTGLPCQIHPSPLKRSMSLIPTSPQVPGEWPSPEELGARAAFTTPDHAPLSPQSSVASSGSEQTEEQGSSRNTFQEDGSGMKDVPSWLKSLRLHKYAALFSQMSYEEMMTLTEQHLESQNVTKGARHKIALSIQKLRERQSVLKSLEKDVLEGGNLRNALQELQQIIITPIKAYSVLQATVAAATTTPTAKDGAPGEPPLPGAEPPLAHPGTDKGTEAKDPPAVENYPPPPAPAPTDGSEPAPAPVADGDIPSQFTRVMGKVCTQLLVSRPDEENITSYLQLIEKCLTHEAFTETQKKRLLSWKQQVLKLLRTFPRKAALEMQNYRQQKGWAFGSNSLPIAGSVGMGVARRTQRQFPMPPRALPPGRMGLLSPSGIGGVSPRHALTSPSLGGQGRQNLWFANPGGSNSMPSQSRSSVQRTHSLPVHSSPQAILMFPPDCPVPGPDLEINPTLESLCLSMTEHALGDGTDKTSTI
Sequence of UniProt O94979 (O94979 whole entry, looked up): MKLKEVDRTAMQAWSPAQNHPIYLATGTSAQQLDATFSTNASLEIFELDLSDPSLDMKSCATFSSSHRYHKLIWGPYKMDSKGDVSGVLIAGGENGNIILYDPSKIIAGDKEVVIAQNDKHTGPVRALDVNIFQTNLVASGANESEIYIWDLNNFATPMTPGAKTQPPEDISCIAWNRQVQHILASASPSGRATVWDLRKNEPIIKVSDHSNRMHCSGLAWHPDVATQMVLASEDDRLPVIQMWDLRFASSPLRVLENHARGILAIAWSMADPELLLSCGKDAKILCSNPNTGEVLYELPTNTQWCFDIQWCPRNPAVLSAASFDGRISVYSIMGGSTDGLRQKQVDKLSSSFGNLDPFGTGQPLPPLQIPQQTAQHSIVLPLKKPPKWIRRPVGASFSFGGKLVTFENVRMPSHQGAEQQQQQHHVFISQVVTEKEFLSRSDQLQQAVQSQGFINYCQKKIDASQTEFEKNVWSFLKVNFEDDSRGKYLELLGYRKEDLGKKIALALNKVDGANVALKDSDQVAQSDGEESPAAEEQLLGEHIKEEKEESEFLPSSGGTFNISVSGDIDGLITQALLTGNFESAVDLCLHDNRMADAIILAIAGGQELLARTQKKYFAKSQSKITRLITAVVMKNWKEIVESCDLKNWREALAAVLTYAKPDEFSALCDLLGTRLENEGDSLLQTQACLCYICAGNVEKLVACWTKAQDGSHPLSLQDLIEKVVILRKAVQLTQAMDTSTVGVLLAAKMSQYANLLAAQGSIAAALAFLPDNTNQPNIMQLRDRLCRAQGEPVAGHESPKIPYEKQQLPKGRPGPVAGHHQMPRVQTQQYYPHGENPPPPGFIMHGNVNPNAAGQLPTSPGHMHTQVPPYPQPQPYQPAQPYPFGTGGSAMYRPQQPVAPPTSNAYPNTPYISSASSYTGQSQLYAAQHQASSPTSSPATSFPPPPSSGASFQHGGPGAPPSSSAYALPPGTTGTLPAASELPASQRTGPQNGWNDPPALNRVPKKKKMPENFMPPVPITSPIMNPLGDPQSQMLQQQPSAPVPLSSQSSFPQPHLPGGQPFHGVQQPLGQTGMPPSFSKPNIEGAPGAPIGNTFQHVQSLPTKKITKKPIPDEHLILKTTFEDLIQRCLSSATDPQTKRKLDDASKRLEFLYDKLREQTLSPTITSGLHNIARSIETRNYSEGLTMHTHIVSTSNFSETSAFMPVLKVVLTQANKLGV
Sequence of UniProt Q02383 (Q02383 whole entry, looked up): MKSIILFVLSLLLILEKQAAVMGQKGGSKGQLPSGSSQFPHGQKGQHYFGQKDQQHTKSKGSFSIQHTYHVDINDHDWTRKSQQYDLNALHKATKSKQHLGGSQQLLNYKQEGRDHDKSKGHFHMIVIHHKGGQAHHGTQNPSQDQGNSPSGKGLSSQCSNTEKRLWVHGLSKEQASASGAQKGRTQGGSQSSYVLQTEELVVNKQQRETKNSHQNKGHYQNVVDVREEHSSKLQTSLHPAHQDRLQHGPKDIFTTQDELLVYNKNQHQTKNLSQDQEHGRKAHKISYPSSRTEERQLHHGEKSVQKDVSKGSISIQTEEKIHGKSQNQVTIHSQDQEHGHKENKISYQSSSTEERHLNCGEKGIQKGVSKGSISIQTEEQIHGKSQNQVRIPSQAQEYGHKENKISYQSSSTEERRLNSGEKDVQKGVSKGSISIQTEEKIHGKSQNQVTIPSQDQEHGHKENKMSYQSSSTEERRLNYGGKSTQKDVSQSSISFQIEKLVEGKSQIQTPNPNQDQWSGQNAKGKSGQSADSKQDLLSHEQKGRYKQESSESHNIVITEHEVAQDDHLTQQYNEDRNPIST
Sequence of UniProt Q96D15 (Q96D15 whole entry, looked up): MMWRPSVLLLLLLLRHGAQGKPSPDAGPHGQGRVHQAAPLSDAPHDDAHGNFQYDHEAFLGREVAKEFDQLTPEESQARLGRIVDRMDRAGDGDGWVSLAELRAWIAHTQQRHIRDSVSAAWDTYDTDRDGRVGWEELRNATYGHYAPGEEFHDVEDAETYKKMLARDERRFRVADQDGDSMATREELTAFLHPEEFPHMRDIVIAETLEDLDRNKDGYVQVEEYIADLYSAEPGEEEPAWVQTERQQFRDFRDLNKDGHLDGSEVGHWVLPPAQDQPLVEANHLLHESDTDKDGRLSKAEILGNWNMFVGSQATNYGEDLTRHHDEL
Sequence of UniProt Q9BY42 (Q9BY42 whole entry, looked up): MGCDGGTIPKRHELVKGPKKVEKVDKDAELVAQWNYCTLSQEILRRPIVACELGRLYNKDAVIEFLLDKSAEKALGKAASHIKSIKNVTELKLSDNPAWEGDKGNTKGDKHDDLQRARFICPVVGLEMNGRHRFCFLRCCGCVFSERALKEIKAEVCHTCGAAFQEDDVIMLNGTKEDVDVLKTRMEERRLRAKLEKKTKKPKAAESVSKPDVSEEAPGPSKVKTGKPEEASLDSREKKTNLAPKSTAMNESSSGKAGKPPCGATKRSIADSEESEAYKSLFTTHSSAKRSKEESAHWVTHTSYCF
Sequence of UniProt Q9Y3L5 (Q9Y3L5 whole entry, looked up): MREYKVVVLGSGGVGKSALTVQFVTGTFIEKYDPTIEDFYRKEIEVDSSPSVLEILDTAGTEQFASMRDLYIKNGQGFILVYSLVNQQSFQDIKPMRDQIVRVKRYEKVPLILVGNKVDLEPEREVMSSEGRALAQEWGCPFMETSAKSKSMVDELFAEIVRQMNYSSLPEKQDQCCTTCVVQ

Target	log2 fold change [1]	log2 fold change [2]	log2 fold change [3]	log2 fold change [4]	log2 fold change (Nexturastat A)	log2 fold change (vemurafenib)	log2 fold change [5]	log2 fold change [6]	log2 fold change (givinostat)	log2 fold change (barasertib)	log2 fold change [7]	log2 fold change (volasertib)	log2 fold change [8]	log2 fold change (epoxomicin)	log2 fold change [9]	log2 fold change [10]	log2 fold change [11]	log2 fold change (rosiglitazone)	log2 fold change [12]	log2 fold change [13]
RAVER1 (UniProt E9PAU2)	0.144	-0.075	-0.025	0.144	-0.046	-0.1	0.067	0.293	0.131	0.099	-0.222	-1.93 (active)	0.13	0.147	-0.058	-0.006	0.174	0.056	-0.007	-0.375
RCN3 (UniProt Q96D15)	-0.055	0.029	-0.028	-0.073	0.077	-0.003	-0.053	-0.145	-0.023	-0.011	-0.033	0.053	-0.031	-0.118	0	-0.007	-0.019	0.029	-0.03	-0.234
RPS6KA3 (UniProt P51812)	-0.072	-0.157	0.021	0.01	0.015	0.001	0.016	0.042	-0.227	0.06		-0.174	0.065	0.027	0.066	-0.049	0.016	0.052	-0.043	-0.192
SEC31A (UniProt O94979)	-0.053	-0.052	0.015	0.019	0.102	0.054	0.064	-0.032	0.098	0.052	-0.035	-0.354 (active)	0.021	0.034	-0.044	0.018	0.046	0.018	0.051	-0.11
SAFB2 (UniProt Q14151)	0.011	0.068	-0.024	0.011	0.203	-0.048	-0.038	0.097	-0.011	-0.029	0.018	0.118	-0.022	-0.246	-0.003	0.203	-0.061	-0.028	0.235	0.23
RAP2C (UniProt Q9Y3L5)	-0.064	0.052	-0.03		0	0.066	-0.13	-0.052	-0.044	-0.031	0.02	0.05	0.042	0.172	0.054	0.097	0.052	-0.045	-0.105	0.173
RAF1 isoform 2 (UniProt P04049)	0.317	0.056	0.078	-0.043	0.077	0.17	0.438	-0.113	0.016	0.044	0.135	-0.361		-0.003	0.034	-0.241	0.028	0.042	-0.129	-0.222
RSPRY1 (UniProt Q96DX4)	0.106	-0.026	-0.183	-0.035	-0.021	0.034	-0.031	-0.107	-0.007	-0.004	0.082	-0.001	-0.019	0.034	0.006	-0.034	-0.014	0.011	-0.176	0.219 (active)
RABGAP1L isoform 3 (UniProt Q5R372)	0.002	0.018	0.018	-0.005	-0.058	-0.008	0.073	0.03	0.034	0.022	-0.046	-0.107	0.053	0.08	-0.028	-0.034	-0.011	-0.026	0.02	0.025
SIK3 (UniProt H0Y4E8)	0.017	0.18	-0.062	-0.066		-0.08	-0.076	-0.026	0.098		0.032	-0.109	-0.02		-0.058	-0.065	-0.111		-0.019	-0.071
RBM25 (UniProt P49756)	-0.032	0.017	-0.007	-0.074	0.02	0.019	0	-0.093	0.202	0.035	0.024	-0.239	-0.019	0.015	-0.104	0.074	0.041	-0.019	0.086	-0.07
SERINC1 (UniProt Q9NRX5)	0.044	-0.048	0.372	-0.021	0.053	-0.083	-0.018	-0.874 (active)	0.05	0.002	0.001	0.025	-0.223	-0.034	0.019		-0.023	-0.051	-0.194	
SAMD4B (UniProt Q5PRF9)	-0.501 (active)	-0.02	0	-0.054	0.202		-0.132		0.201	0.157		0.078	-0.047	0.02	-0.124	0.023		-0.008	0.089	-0.308
RBBP6 (UniProt Q7Z6E9)	-0.108	0.119	0.03	0.127	-0.051	0.008	0.068	-0.023	0.043	-0.018	-0.061	-0.068	0.013	-0.001	-0.023	-0.003	0.024	0.014		-0.014
RTF2 (UniProt Q9BY42)	0	-0.028	0.019	0.04	0.004	0.129	0.044	-0.019	0.017	0.072	-0.18	-0.45 (active)	0.003	0.118	-0.049	0.012	0.005	-0.055	-0.017	0.161
SEMG2 (UniProt Q02383)	-0.038				-0.062			-0.097		0.015	0.043		0.15	0.06		0.035		0.049		0.058
SH3PXD2B (UniProt A1X283)	-0.029				-0.052	-0.145		0.187	-0.548 (active)	0.043	-2.01 (active)		-0.068	0.048	0.014	0.097	-0.019	-0.008		-1.2 (active)
